According to the supplement of paper PMC11732987, “Enantioselective OTUD7B fragment discovery through chemoproteomics screening and high-throughput optimisation” (Communications Chemistry, 2025):

Columns and labels:
Experiment in all cases: log2 ratio of Biotin-Ahx-Ub-VS probe labelling (fragment/DMSO); higher = less target engagement (more negative = stronger competition), active = hit call of the paper (q ≤ 0.05, log2 ratio ≤ -1)
Details in all cases: compound concentration: 200 uM; treatment time: 3 h
[1] = target: T1, ALG13 (UniProt Q9NP73)
T1 sequence (whole entry): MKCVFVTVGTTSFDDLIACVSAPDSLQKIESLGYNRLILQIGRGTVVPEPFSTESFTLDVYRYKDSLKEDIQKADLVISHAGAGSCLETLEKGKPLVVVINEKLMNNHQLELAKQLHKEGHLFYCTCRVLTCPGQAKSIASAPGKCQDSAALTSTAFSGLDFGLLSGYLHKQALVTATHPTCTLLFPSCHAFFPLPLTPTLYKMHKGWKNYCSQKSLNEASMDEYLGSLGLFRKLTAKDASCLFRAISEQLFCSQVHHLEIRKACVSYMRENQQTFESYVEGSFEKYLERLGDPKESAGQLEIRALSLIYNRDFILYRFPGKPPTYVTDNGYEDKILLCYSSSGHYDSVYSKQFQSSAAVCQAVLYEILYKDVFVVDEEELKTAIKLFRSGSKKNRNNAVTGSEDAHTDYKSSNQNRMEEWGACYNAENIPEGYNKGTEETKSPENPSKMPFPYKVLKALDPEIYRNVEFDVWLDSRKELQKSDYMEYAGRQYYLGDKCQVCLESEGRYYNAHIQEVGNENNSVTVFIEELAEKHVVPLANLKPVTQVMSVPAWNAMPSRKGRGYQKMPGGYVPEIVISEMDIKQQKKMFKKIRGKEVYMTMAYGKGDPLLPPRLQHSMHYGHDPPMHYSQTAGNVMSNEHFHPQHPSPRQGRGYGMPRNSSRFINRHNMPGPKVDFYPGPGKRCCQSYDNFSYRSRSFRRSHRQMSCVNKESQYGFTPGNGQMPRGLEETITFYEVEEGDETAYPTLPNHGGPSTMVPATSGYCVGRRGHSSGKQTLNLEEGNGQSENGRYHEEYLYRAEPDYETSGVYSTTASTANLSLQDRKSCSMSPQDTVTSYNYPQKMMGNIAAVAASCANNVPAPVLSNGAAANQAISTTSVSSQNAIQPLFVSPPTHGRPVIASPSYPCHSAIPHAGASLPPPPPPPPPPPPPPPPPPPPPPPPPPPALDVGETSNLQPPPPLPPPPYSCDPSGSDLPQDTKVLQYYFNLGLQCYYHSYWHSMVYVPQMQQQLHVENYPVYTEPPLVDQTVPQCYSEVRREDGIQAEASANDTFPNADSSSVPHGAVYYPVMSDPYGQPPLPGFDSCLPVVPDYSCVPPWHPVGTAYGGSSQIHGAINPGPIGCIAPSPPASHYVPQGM
How it was run: (§1)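 Using Biotin-Ahx-Ub-VS at 0.5 µM final for 1 h, DUBs were labelled in HEK293T lysate (495 µg per sample) that had first been treated in triplicate with fragment at 200 µM or vehicle for 3 h. NeutrAvidin enrichment, LysC and trypsin digestion and diaPASEF LC-MS/MS followed. Spectronaut label-free quantities were global-median-normalised. Values are average log2 fragment/vehicle ratios by unpaired t-test, using proteins with ≥2 unique peptides.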

[2] = target: ATXN3 (UniProt P54252)
ATXN3, sequence (P54252 whole entry): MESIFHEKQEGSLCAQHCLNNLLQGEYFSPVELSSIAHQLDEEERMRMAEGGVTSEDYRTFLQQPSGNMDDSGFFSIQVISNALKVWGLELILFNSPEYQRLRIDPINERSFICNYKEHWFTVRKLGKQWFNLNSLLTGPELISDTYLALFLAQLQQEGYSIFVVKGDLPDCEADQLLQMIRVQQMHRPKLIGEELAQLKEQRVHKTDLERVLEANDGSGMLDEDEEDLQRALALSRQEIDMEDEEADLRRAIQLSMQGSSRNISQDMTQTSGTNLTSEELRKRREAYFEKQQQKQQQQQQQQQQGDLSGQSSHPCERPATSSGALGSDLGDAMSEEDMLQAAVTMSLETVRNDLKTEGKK
How it was run: as §1

[3] = target: T2, BAP1 (UniProt Q92560)
T2 sequence (whole entry): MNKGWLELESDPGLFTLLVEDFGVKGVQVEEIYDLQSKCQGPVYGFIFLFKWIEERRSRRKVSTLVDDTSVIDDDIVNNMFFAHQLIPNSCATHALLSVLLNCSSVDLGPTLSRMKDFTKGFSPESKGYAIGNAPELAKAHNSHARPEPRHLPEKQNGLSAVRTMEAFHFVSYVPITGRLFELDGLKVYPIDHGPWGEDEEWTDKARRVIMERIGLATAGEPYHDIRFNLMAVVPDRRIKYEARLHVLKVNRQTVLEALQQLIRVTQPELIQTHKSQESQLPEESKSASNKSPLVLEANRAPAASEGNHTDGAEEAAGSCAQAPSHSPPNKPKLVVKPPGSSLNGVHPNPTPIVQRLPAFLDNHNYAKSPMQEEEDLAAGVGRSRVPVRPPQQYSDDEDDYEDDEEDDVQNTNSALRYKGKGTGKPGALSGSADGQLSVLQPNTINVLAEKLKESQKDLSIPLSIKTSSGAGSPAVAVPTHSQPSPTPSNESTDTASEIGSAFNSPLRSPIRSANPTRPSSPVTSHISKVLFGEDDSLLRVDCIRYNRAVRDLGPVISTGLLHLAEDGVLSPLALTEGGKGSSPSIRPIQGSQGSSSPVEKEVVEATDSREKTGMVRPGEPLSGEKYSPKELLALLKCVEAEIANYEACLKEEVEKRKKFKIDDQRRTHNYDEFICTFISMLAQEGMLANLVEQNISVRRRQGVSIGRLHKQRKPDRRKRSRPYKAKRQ
How it was run: as §1

[4] = target: EIF3F (UniProt O00303)
EIF3F, sequence (O00303 whole entry): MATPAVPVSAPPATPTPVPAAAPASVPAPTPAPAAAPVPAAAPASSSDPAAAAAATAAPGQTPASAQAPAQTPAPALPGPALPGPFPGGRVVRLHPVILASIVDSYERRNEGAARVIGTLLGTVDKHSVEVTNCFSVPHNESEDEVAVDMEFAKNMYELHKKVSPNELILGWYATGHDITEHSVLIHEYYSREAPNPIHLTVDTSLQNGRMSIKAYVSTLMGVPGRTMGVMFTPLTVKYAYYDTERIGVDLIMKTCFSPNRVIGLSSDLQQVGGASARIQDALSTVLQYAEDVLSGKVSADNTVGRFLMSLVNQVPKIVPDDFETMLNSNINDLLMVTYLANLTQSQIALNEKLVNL
How it was run: as §1

[5] = target: EIF3H (UniProt O15372)
EIF3H, sequence (O15372 whole entry): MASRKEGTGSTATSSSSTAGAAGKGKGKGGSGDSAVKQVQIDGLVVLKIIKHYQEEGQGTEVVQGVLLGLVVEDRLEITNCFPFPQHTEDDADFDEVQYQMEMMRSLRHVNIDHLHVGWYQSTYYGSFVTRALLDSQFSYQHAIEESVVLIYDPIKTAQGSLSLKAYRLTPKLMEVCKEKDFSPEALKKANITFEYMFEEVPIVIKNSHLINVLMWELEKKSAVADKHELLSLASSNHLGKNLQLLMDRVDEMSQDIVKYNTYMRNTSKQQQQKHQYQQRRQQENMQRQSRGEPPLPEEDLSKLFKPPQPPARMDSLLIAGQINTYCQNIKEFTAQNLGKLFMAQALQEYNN
How it was run: as §1

[6] = target: T3, FAM105A (UniProt Q9NUU6)
T3 sequence (whole entry): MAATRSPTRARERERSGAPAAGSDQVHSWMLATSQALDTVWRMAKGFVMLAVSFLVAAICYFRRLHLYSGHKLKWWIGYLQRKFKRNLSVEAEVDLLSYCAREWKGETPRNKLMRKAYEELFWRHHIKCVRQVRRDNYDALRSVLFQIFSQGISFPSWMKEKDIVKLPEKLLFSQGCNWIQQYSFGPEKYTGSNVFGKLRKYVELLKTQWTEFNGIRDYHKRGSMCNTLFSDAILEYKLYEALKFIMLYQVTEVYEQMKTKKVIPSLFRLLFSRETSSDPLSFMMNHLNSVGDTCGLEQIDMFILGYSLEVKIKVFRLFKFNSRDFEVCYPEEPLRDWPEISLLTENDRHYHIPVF
How it was run: as §1

[7] = target: OTUB1 (UniProt Q96FW1)
OTUB1, sequence (Q96FW1 whole entry): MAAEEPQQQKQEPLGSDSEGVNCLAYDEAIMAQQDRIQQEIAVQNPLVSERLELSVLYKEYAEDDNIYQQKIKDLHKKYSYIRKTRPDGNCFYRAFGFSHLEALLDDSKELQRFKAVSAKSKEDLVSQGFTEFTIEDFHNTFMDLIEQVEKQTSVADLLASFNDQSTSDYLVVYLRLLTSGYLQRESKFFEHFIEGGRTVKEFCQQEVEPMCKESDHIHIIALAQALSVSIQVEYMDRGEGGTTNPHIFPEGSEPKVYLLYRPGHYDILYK
How it was run: as §1

[8] = target: T4, OTUD4 (UniProt Q01804)
T4 sequence (whole entry): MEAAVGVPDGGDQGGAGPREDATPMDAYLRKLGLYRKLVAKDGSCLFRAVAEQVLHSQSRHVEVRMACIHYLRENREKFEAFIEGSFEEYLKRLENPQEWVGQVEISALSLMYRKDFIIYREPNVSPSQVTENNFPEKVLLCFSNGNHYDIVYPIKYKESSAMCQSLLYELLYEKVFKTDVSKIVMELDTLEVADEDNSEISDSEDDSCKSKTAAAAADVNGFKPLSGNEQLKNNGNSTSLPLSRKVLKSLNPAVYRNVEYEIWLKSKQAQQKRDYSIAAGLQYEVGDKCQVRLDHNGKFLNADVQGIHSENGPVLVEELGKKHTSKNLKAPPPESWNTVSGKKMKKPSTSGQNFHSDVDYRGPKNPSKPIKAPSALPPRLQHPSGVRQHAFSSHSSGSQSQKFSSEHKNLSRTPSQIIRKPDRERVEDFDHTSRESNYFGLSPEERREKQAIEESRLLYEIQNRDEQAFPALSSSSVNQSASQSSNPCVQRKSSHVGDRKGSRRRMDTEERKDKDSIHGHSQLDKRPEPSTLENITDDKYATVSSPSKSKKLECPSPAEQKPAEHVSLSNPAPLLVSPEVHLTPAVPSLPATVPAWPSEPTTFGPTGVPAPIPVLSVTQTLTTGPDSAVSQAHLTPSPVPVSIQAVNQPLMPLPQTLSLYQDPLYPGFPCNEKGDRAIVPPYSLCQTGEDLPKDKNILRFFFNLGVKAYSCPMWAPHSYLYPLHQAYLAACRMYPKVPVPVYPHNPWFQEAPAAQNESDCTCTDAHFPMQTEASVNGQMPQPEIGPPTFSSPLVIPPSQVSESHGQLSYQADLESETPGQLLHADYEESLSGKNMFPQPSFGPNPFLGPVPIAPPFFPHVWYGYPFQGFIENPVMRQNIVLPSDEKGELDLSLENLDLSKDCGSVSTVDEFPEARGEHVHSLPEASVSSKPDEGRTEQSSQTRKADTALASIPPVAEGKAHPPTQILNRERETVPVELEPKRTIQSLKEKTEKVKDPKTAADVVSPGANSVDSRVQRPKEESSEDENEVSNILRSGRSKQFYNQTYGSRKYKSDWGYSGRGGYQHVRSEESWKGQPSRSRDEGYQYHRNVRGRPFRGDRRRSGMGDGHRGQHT
How it was run: as §1

[9] = target: T5, OTUD5 (UniProt Q96G74)
T5 sequence (whole entry): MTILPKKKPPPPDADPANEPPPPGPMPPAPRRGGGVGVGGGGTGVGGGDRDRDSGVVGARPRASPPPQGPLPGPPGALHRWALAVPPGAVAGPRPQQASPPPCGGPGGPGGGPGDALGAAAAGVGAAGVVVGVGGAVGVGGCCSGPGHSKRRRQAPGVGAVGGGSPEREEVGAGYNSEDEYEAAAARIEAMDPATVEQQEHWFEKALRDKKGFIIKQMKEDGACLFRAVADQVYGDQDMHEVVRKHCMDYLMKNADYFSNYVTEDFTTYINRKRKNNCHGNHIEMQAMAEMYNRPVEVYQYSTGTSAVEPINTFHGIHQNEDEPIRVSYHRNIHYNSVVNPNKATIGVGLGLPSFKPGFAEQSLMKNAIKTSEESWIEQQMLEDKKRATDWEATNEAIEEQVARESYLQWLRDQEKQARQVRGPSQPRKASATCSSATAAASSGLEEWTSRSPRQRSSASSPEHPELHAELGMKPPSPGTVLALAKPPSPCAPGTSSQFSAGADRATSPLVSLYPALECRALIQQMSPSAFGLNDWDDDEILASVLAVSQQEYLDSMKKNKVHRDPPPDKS
How it was run: as §1

Measured: log2 ratio of Biotin-Ahx-Ub-VS probe labelling

CC(O)CC1CCN(C(=O)CCl)CC1 (centres undefined)
inactive: [1] -0.345 | [2] -0.291 | [3] -0.221 | [4] -0.0746 | [5] 0.247 | [6] -0.12 | [7] 0.128 | [8] 0.0747 | [9] -0.195
